# In PubChem BioAssay (NCATS):
# Unmarked numbers belong to inactive results.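 Rule for the calls: active = compounds whose dose series gives a full or clear partial fitted curve of increased nuclear translocation; inconclusive = weak partial curve or effect only at the top dose; inactive = no dose-dependent translocation response.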
# Biological target: Glucocorticoid receptor (Homo sapiens) (UniProt P04150)
# Test: GR-GFP Redistribution (AID 450)
# Conditions: U2OS GR-GFP nuclear translocation, laser cytometry, 2 h; series mostly up to 20.6 µM
# Potency is the fitted concentration of half-maximal effect.
# Chain of Glucocorticoid receptor (Homo sapiens) (P04150 whole entry, looked up): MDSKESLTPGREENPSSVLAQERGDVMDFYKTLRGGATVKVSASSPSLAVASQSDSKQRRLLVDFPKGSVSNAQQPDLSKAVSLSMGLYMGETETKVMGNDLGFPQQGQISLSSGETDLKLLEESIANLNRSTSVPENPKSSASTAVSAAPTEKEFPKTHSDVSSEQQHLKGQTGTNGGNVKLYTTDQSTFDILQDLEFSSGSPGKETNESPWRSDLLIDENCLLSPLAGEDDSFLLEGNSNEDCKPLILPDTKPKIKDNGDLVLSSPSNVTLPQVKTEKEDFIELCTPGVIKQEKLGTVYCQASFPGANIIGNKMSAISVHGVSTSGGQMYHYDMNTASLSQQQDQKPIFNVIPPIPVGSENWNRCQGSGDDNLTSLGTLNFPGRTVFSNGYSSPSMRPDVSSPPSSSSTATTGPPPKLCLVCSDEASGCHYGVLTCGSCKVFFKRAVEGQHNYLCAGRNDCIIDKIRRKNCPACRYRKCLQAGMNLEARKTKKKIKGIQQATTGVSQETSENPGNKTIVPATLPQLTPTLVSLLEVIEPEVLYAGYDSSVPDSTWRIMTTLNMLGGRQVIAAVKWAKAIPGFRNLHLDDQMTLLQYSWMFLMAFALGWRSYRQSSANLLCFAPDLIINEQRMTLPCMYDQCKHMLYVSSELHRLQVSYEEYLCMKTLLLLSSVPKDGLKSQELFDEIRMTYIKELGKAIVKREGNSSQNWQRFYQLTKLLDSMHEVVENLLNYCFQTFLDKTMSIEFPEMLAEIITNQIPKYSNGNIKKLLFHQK
row,Structure (SMILES),Potency [µM]
1,Cc1c(Cl)c(C(F)(F)F)nn1CC(=O)N1CCSCC1,> 20.6
2,CCOC(=O)c1c(C)[nH]c(/C(C)=N/O)c1C,> 20.6
3,O=c1c(C=NCCCn2ccnc2)c(-c2ccccc2)[nH]n1-c1nc2ccccc2s1,> 20.6
4,O=C(C1=C(O)C(=O)N(CCN2CCOCC2)C1c1cccnc1)c1cc2ccccc2o1 (stereo not given),> 20.6
5,CCCc1cc(=O)oc2c(C)c(O)c(CN3CCCCC3)cc12,> 20.6
6,CCOC(=O)CC(=O)CSc1nc(N)c(C#N)c(-c2ccc(F)cc2)c1C#N,> 20.6
7,COC(=O)CSc1ncnc2c1sc1nc(-c3ccco3)c3c(c12)CC(C)(C)OC3,> 20.6
8,Cc1cccn2c(=O)c3cc(C#N)c(=N)n(Cc4ccncc4)c3nc12,> 20.6
9,CCC(NC(=O)Nn1cnnc1)(C(F)(F)F)C(F)(F)F,> 20.6
10,CCN(CC)CCN1C(=O)C(=O)/C(=C(/O)c2c(C)[nH]c(C(=O)OC)c2C)C1c1cccc(OC)c1 (stereo not given),> 20.6
11,Cc1nc(SCC(=O)Nc2ccc3c(c2)OCO3)c(C#N)c2c1CCCC2,> 20.6
12,COC(=O)C(NC(C)=O)(Nc1ccccc1)C(=O)OC,> 20.6
13,O=c1c(F)cn(C2CCCO2)c(=O)n1Cc1ccccc1Cl (stereo not given),> 20.6
14,CCCCOc1ccc(CN(C)c2ncnc(N)n2)cc1,> 20.6
15,CN1C(=O)c2c(sc3c2CCCC3)NC1c1ccccc1O (stereo not given),> 20.6
16,COC(=O)C(NC(=O)c1ccco1)(Nc1ccc(Br)cn1)C(F)(F)F (stereo not given),> 20.6
17,CCCc1nnc(NC(=O)Nc2ccccc2OC)s1,> 20.6
18,Cc1cc(C)nc(CC(N)=O)n1,> 20.6
19,Cn1c(OCc2ccc3c(c2)OCO3)nc2c1c(=O)n(Cc1cccc(Cl)c1)c(=O)n2C,> 20.6
20,COc1ccc(NC(=O)Nc2cccc(C(=O)N3CCOCC3)c2)cc1OC,> 20.6

row,Structure (SMILES),Potency [µM]
1,COc1ccccc1N(O)C1CC(=O)N(c2ccc(Br)cc2)C1=O (stereo not given),> 20.6
2,COC(=O)c1cc(Br)c(=O)n(Cc2cccnc2)c1,> 20.6
3,CC1(C)Cc2[nH]c(=S)c(C#N)cc2CO1,> 20.6
4,CC1(C)Cc2c(sc3[nH]c(=S)n(Cc4ccco4)c(=O)c23)CO1,> 20.6
5,Cc1cc(=O)oc(C)c1C(=O)NCCC1=CCCCC1,> 20.6
6,CC(=O)NCCCCCCNC(C)=O,> 20.6
7,N#Cc1cccc(-n2c(-c3ccccc3)nnc2-c2ccccc2)c1C#N,> 20.6
8,CN(C)c1nc2sc3c(c2c(=O)n1C)CC(C)(C)OC3,> 20.6
9,COc1cccc(Cn2c(OCC3CCCO3)nc3c2c(=O)n(C)c(=O)n3C)c1 (stereo not given),> 20.6
10,CC1(C)Cc2c(sc3ncn4nc(-c5ccco5)nc4c23)CO1,> 20.6
11,CCOC(=O)C1=C(C(C)=O)C(c2cccnc2)C(C#N)=C(N)O1 (stereo not given),> 20.6
12,Nc1nnnn1CC(=O)OCc1cccc(Br)c1,> 20.6
13,CN(C)c1cccc2c(S(=O)(=O)N3CCOCC3)cccc12,> 20.6
14,COC(=O)C(C)Sc1nc2c(c(=O)n(C)c(=O)n2C)n1CCC(C)C (stereo not given),> 20.6
15,NS(=O)(=O)c1cc2c(cc1Cl)NC(C1C[C@H]3C=C[C@@H]1C3)NS2(=O)=O (stereo not given in full),> 20.6
16,CC(C(=O)NC(=O)NCc1ccccc1)N1C(=O)c2ccccc2C1=O (stereo not given),> 20.6
17,Cc1ccc(C(=O)C2=C(O)C(=O)N(c3ncccn3)C2c2cccc(Cl)c2)o1 (stereo not given),> 20.6
18,CC(C)CC(=O)Nc1ncnc2c1C(=O)CC(C)(C)C2,> 20.6
19,CCCCc1nc2sc3c(c2c(=O)[nH]1)CCC3,> 20.6
20,Cc1cc(C)n(CC(=O)c2ccccc2)c(=O)c1C#N,> 20.6
